Compounds without any hit were thinned out: in the full panel of roughly 83,000, 20% have a hit.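 Testing used 96-well plates and a 48-hour single-concentration exposure. Example: -40 means 40% of the starting cells died.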 Values without a mark were called inactive. The source made the active and inactive calls. How the source made its calls: active means growth percent below 10; inactive means the rest.
Key:
Experiment in all cases: NCI-60 one-dose screen, 48 h (100 = growth as untreated, 0 = no growth, -100 = all killed)
Details in all cases: 10 µM unless noted
[1] = tested on: DU-145 prostate
[2] = tested on: K-562 leukemia
[3] = tested on: MALME-3M melanoma
[4] = tested on: MDA-MB-231 breast
[5] = tested on: RXF 393 renal
[6] = tested on: SF-268 CNS
[7] = tested on: SF-295 CNS
[8] = tested on: SF-539 CNS
[9] = tested on: UACC-257 melanoma
[10] = tested on: M14 melanoma

SMILES	growth [1]	growth [2]	growth [3]	growth [4]	growth [5]	growth [6]	growth [7]	growth [8]	growth [9]	growth [10]
O=C(Nc1ccc(Oc2cccc(Cl)c2)c(Cl)c1)c1cnccn1	22.7%	13.2%	53.4%	31.7%	-4.58% (active)	54.3%	41.2%	-35.2% (active)	72.4%	19.8%
Nc1cc(C(=O)NC[C@H]2CN(c3ccc(N4CCC(C(=O)O)CC4)cc3)C(=O)O2)ccc1Cl	109%	92.1%	94%	94.2%	112%	98.4%	103%	93.7%	98.8%	98.2%
C=C1C(=O)O[C@H]2[C@H]1CC/C(COC(=O)C(=O)c1cn(C)c3ccc(Cl)cc13)=C\CC[C@@]1(C)O[C@@H]21	-96% (active)	3.09% (active)	-65.6% (active)	-68.7% (active)	-97% (active)	-65.1% (active)	-65.4% (active)	-70.9% (active)	-84.1% (active)	-77.3% (active)
COc1ccc(C/C(C)=C(/c2ccc(OCCN(C)C)cc2)c2ccc(OC(=O)NCc3ccccc3)cc2)cc1	81.1%	-29.2% (active)	88.5%	57.9%	60.3%	72.9%	88%	88.9%	75.8%	25.1%
O=C(/C=C/c1cccc(Cl)c1)c1cccc(OCCCOc2cccc(C(=O)/C=C/c3cccc(Cl)c3)c2)c1	108%	86.9%	116%	94.9%	104%	98.8%	95.1%	106%	102%	89.9%
COc1ccc(-c2cc(-c3cccnc3)nc3sc4c(=O)[nH]c(-c5ccc(Cl)cc5)nc4c23)cc1OC	105%	85.7%	115%	76.7%	103%	93.4%	99.5%	96.1%	97.5%	106%
O=C(Cn1cc(CSc2nc3ccccc3o2)nn1)Nc1ccc(F)cc1F	124%	107%	106%	112%	103%	115%	106%	106%	103%	108%
COc1ccccc1N1CCCCC1	110%	93.5%	94.6%	99.9%	133%	108%	98.9%	94.3%	108%	101%
COc1cc(C2CC(c3ccc(Nc4nc(Nc5ccc(Cl)cc5)nc(Nc5ccc(Cl)cc5)n4)cc3)=NN2C(C)=O)cc(OC)c1OC (stereo not given)	115%	73.5%	99.2%	102%	92.4%	106%	102%	98.7%	103%	102%
COc1ccc(Nc2ncc(Br)c(NCCCNC(=O)C3CCCC3)n2)cc1	48.9%	31.2%	58.5%	-27.7% (active)	-20.9% (active)	21.6%	39.4%	2.9% (active)	96.5%	61.5%
Oc1c(Br)cc(Br)c2ccc(Cn3cc(-c4ccccc4C(F)(F)F)nn3)nc12	86%	4.64% (active)	89.6%	109%	60.1%	94.1%	104%	97.3%	79%	94.6%
COC(=O)CC[C@@H]1O[C@@H](c2cccc(C(F)(F)F)c2)[C@@H](O)[C@H]1O	103%	112%	99.1%	108%	95.3%	101%	104%	97.2%	106%	102%
COc1cc(-c2nccc3[nH]c(-c4ccc5cc[nH]c5c4)nc23)cc(OC)c1OC	18.2%	-14.4% (active)	21.7%	-20.3% (active)	18%	19.3%	-59.4% (active)	-19.5% (active)	29.6%	4.35% (active)
COC12C=C/C(=C(/C(=O)OCc3ccncc3)C(=O)CCCCCCCCC3(OC)C=C/C(=C(/C(=O)OCc4ccncc4)C(=O)CCCCCCCC1)O3)O2	-60.7% (active)	-4.08% (active)	-67.7% (active)	1.77% (active)	-82.7% (active)	-28% (active)	-23.8% (active)	-60.1% (active)	-29.6% (active)	-24.4% (active)
O=C(CN1C(=O)S/C(=C\c2ccccc2)C1=O)Nc1ncc(Cc2ccccc2Cl)s1	87%	97.3%	104%	101%	125%	87.9%	100%	94.8%	96.9%	102%
Clc1ccc(/C=N\N=C\c2ccc(Cl)c(Cl)c2)cc1Cl	3.88% (active)	88.8%	125%	80.6%	79.3%	91.9%	81.1%	102%	106%	88.6%
CCN(CC)CC(O)COc1c(Br)c(Br)c(Br)c2c1OC(C)(C)C2 (stereo not given)	117%	23.9%	-30.1% (active)	44.7%	99.4%	83%	1.69% (active)	108%	140%	41.3%
C=CCn1c(SCC(=O)Nc2ccc(C(=O)/C=C/c3ccc(Cl)cc3)cc2)nnc1-c1ccc(Br)cc1	75.3%	61%	97.6%	81.2%	74.8%	73.6%	96.8%	90.3%	92.3%	89.7%
Clc1cccc(Nc2ncnc3ccc(-c4cnc5[nH]ccc5c4)cc23)c1	54%	62.1%	82.9%	75%	73.7%	66.2%	86.8%	84%	75%	88.7%
Oc1ccc(Cl)cc1/C=N\NC(=S)N/N=C/c1cc(Cl)ccc1O	58.3%	22.1%	23.4%	37.2%	42.6%	40.6%	11%	20%	21.8%	27.1%
Nc1ncnc2c1N=C(c1ccc(Br)cc1)CC(c1cccc(Nc3ccnc4cc(C(F)(F)F)ccc34)c1)N2 (stereo not given)	85.6%	23%	76.8%	55.9%	38.5%	55.5%	52.2%	70.8%	66.6%	60.1%
C[C@@H](CO)[C@@H]1CCC=C2CC[C@]3(C)[C@H](CC[C@@H]4[C@@]5(C)CCCNC(C)(C)[C@@H]5CC[C@]43C)[C@H]21	62.4%	-19.9% (active)	46.6%	59.9%	68%	82.2%	93.7%	57.8%	30.4%	30.9%
COC1/C=C/OC2(C)Oc3c(C)c(O)c4c(O)c(c(/C=N/Nc5ccc([N+](=O)[O-])cc5[N+](=O)[O-])c(O)c4c3C2=O)NC(=O)C(C)=C/C=C/C(C)C(O)C(C)C(O)C(C)C(OC(C)=O)C1C (stereo not given)	39.4%	4.82% (active)	29.2%	-7.83% (active)	-74.3% (active)	13.8%	81.1%	-2.39% (active)	34.6%	11.4%
CCOC(=O)c1c2c(n3cccc(F)c13)C(=O)c1ncccc1C2=O	3.34% (active)	9.2% (active)	25.6%	38.2%	1.36% (active)	20.9%	3.24% (active)	-9.12% (active)	12.7%	-33.1% (active)
